Pf Dd2 inh: blocks growth of Plasmodium falciparum Dd2 parasites; P. falciparum Dd2 growth, SYBR Green, 72 h; hits give low values; activity change, % at 10 µM; 2.3% of 94,000 active; in the data active = activity change below about -80%; inconclusive = no clear call, values can overlap the other calls
C diff growth: C. difficile growth inhibition | Clostridium difficile clinical isolate growth, OD600, 24 h; hits give low values | AID 1259249 | growth activity, negative = inhibition, % at 16 µg/mL (by protocol) | 0.25% of 86,000 active;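 active = mean growth activity at or below -80% and every replicate also at or below -80%; inconclusive = mean at or below -80% but some replicate above -80%; inactive = mean growth activity above -80%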;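 note: 0% = DMSO wells and -100% = levofloxacin 16 µg/mL wells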
T cruzi growth-1: T. cruzi proliferation inhibition; T. cruzi beta-gal in NIH3T3, GalScreen luminescence, 90 h; inhibition, % at 8.34 µM; 5.9% of 77,000 active; AID 624255;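 active = mean inhibition above about 93%, with at least 55% of replicates each passing it, limit read from the data, passing the limit was not always enough; inconclusive = only one of those two conditions holds; inactive = neither condition holds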
T cruzi growth-2: inhibitors of T. cruzi proliferation; shares compounds with T cruzi growth-1; T. cruzi beta-gal in NIH3T3, GalScreen luminescence, 90 h; 72% of 5,600 active; inhibition, % at 8.35 µM; AID 651739;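 active = mean replicate inhibition above about 95% and at least 55% of replicates individually reaching it, limit read from the data; inconclusive = only one of the two criteria is met; inactive = neither criterion is met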
T cruzi growth-3: blocks T. cruzi growth in NIH3T3 host cells | inhibition, % at 2.09 µM | AID 651740 | T. cruzi beta-gal in NIH3T3, GalScreen luminescence, 90 h | 21% of 5,600 active | shares compounds with T cruzi growth-1;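 active = mean inhibition above about 95%, with at least 55% of replicates also reaching it, limit read from the data; inconclusive = meets just one of the two conditions; inactive = meets neither condition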;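 note: plate controls were neutral control median for no effect and positive control median for full effect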
NIH3T3 tox: kills mouse NIH/3T3 fibroblasts; 14% of 5,600 active; cytotoxicity (signal decrease), % at 8.35 µM; shares compounds with T cruzi growth-1; NIH/3T3 viability, CellTiter-Glo ATP luminescence, 90 h;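 active = mean signal decrease across replicates above about 35% based on untreated-well scatter, with enough replicates individually passing, limit read from the data; inconclusive = no rule stated though some were filed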;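 note: 0% = median of neutral control wells and 100% = median of positive control wells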
NIH3T3 tox 2: cytotoxicity in mouse NIH/3T3 fibroblasts; 56% of 5,600 active; inhibition, % at 24.9 µM; shares compounds with T cruzi growth-1; NIH/3T3 viability, CellTiter-Glo ATP luminescence, 90 h;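 active = mean loss of cell viability signal at or above a set limit, and enough replicates individually reaching it; inconclusive = meets only the mean limit or only the replicate share; inactive = meets neither condition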;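 note: 0% = median of neutral control wells and 100% = median of positive control wells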
The depositor's hits bear a star; u = inconclusive; x = not tested or not shown. Compounds with a hit are over-represented: about 6.7% of the library has one in this group of screens.

SMILES	Pf Dd2 inh	C diff growth	T cruzi growth-1	T cruzi growth-2	T cruzi growth-3	NIH3T3 tox	NIH3T3 tox 2
COc1ccc(NC(=O)N(C)C[C@@H]2OCCCC[C@H](C)Oc3ccc(NS(=O)(=O)c4ccccc4)cc3C(=O)N([C@H](C)CO)C[C@H]2C)cc1	-33	3	73	x	x	x	x
CCC(=O)N1[C@H](CN(C)C(C)=O)[C@@H](c2ccc(-c3ccc(F)cc3)cc2)[C@@H]1CO	3	-8	20	x	x	x	x
COc1ccc(OC(=O)N(C)C[C@@H]2OCc3cn(nn3)CCCC(=O)N([C@H](C)CO)C[C@@H]2C)cc1	15	-2	113*	42	-17	5	4
COCC(=O)Nc1ccc2c(c1)[C@@H]1C[C@@H](CC(=O)O)O[C@@H](CO)[C@@H]1O2	12	-5	x	x	x	x	x
CCCNC(=O)N1[C@@H](CO)[C@@H]2c3ccccc3N(C(=O)NC(C)C)C[C@@H]21	1	7	-17	x	x	x	x
C/C=C/c1ccc2c(c1)O[C@H](CN(C)C(=O)Cc1cccnc1)[C@H](C)CN([C@H](C)CO)S2(=O)=O	-1	0	x	x	x	x	x
COCC#Cc1ccc2c(c1)O[C@H](CN(C)Cc1ccncc1)[C@H](C)CN([C@@H](C)CO)S2(=O)=O	15	-5	49	x	x	x	x
CN(C)C(=O)c1ccc(-c2ccc([C@@H]3[C@@H](CO)N4CCCCN(C(=O)C5CCC5)C[C@H]34)cc2)cc1	6	-5	49	x	x	x	x
COCC(=O)N1CCCCN2[C@@H](CO)[C@H](c3ccc(C#Cc4cccnc4)cc3)[C@@H]2C1	21	-10	99*	93	36	13	22
CNC(=O)C[C@H]1CC[C@@H]2[C@@H](COc3ccc(NC(=O)c4ccc5c(c4)OCO5)cc3C(=O)N2C)O1	0	0	108*	-32	-8	-14	-5
C[C@@H]1CN([C@H](C)CO)C(=O)c2cccc(NC(=O)c3ccncc3)c2O[C@@H]1CN(C)Cc1ccc2c(c1)OCO2	-2	1	32	x	x	x	x
C[C@H]1CN([C@@H](C)CO)C(=O)c2cc(/C=C/c3ccccc3)cnc2O[C@H]1CN(C)C(=O)Nc1ccccc1F	-28	-5	101*	u	22	17	51*
COc1ccc(CN(C)C[C@H]2Oc3ccc(N(C)C)cc3CC(=O)N([C@@H](C)CO)C[C@H]2C)cc1	-3	-3	x	x	x	x	x
Cc1cccc(-c2ccc([C@@H]3[C@H]4CN(S(=O)(=O)c5cccc(C)c5)CCCCN4[C@H]3CO)cc2)c1	-20	-6	110*	104*	115*	27	56*
C[C@H]1CN([C@@H](C)CO)C(=O)Cc2cc(NC(=O)C3CC3)ccc2O[C@@H]1CN(C)Cc1ccc(-c2ccccc2)cc1	-20	9	92	x	x	x	x
C[C@@H]1CCCCO[C@H](CN(C)Cc2ccc3c(c2)OCO3)[C@H](C)CN([C@@H](C)CO)C(=O)c2cc(NC(=O)Nc3ccc(F)cc3)ccc2O1	-64	12	105*	105*	103*	8	104*
CC(C)CC#Cc1ccc2c(c1)O[C@H](CN(C)C(=O)Cc1ccncc1)[C@H](C)CN([C@H](C)CO)S2(=O)=O	-12	5	74	x	x	x	x
COc1ccc(-c2ccc([C@H]3[C@H](C#N)N(C(=O)NC4CCCCC4)[C@H]3CO)cc2)cc1	-24	-6	101*	102*	56	26	75*
CN(C)CC#Cc1ccc([C@H]2[C@H]3CN(C(=O)Nc4ccccc4F)CCCCN3[C@H]2CO)cc1	11	12	21	x	x	x	x
C[C@H](CO)N1C[C@H](C)[C@@H](CN(C)C(=O)Nc2ccc3c(c2)OCO3)Oc2cc(C#Cc3cccnc3)ccc2S1(=O)=O	-47	-2	93	x	x	x	x
O=C(C[C@H]1CC[C@@H]2[C@H](COC[C@H](O)CN2Cc2ccccc2)O1)N1CCOCC1	-24	6	123*	23	12	14	9
C[C@H](O)C#Cc1ccc([C@H]2[C@@H](CO)N3CCCCN(S(=O)(=O)c4ccccc4)C[C@@H]23)cc1	-14	-1	90	x	x	x	x
C[C@@H]1CCCCO[C@H](CN(C)S(=O)(=O)c2ccccc2)[C@H](C)CN([C@@H](C)CO)C(=O)c2cc(NC(=O)Nc3ccc(C(F)(F)F)cc3)ccc2O1	u	-7	107*	96*	111*	-1	14
C[C@H]1CN([C@@H](C)CO)C(=O)c2cc(Br)cnc2O[C@H]1CN(C)S(=O)(=O)c1ccccc1	8	1	58	x	x	x	x
C[C@@H]1CN([C@H](C)CO)C(=O)c2cc(NC(=O)CCN3CCOCC3)ccc2O[C@H]1CN(C)Cc1ccc(Cl)c(Cl)c1	-15	2	-34	x	x	x	x
SMILES	Pf Dd2 inh	C diff growth	T cruzi growth-1	T cruzi growth-2	T cruzi growth-3	NIH3T3 tox	NIH3T3 tox 2
O=C(NC1CCCC1)N1CCCCN2[C@@H](CO)[C@@H](c3ccc(-c4ccncc4)cc3)[C@@H]2C1	8	20	105*	97*	42	11	-9
Cc1ccccc1S(=O)(=O)NCC[C@H]1CC[C@@H](NC(=O)Nc2cccc(Cl)c2)[C@@H](CO)O1	-7	x	-67	x	x	x	x
C[C@H]1CN([C@@H](C)CO)S(=O)(=O)c2ccc(C#CC3CCCC3)cc2O[C@@H]1CN(C)C(=O)Cc1ccncc1	-29	-12	122*	105*	94	-1	101*
CN(C)CC#Cc1ccc([C@@H]2[C@H]3CN(C(=O)Nc4cc(F)ccc4F)CCCCN3[C@H]2CO)cc1	7	6	117*	43	-30	u	103*
O=C(C[C@@H]1C=C[C@H](NC(=O)Nc2ccccc2F)[C@@H](CO)O1)NCc1ccc(F)cc1	-3	4	34	x	x	x	x
C[C@@H]1CCCCO[C@H](CN(C)Cc2ccncc2)[C@H](C)CN([C@@H](C)CO)C(=O)c2cc(NS(=O)(=O)c3cccs3)ccc2O1	-30	0	17	x	x	x	x
Cc1ccc(S(=O)(=O)N(C)C[C@H]2OCCCC[C@@H](C)Oc3ccc(NC(=O)NC4CCCCC4)cc3C(=O)N([C@H](C)CO)C[C@H]2C)cc1	-79	-9	99*	105*	u	-34	14
CC(C)NC(=O)Nc1ccc2c(c1)C(=O)N([C@H](C)CO)C[C@@H](C)[C@H](CN(C)C(=O)CCC(F)(F)F)OCCCC[C@@H](C)O2	-7	2	22	x	x	x	x
Cc1cc(C(=O)Nc2cccc3c2O[C@H](CN(C)Cc2ccc(C(=O)Nc4ccccc4N)cc2)[C@H](C)CN([C@@H](C)CO)C3=O)n(C)n1	-82*	9	93*	91	66	46*	91*
Cc1ccccc1S(=O)(=O)N1CC[C@@H]2[C@H](CO)Nc3ccc(-c4ccccc4F)cc3[C@@H]21	-12	5	110*	97*	77	8	106*
C[C@H]1CN([C@@H](C)CO)C(=O)c2cccc(NC(=O)Nc3ccc(F)cc3)c2O[C@H]1CN(C)S(=O)(=O)c1cccs1	4	4	-127	x	x	x	x
C/C=C/c1ccc([C@H]2[C@@H](CO)N(C(=O)CC)[C@@H]2CNCC2CCCC2)cc1	-71	0	x	x	x	x	x

Screens: PubChem, Broad Institute
